In PubChem BioAssay (Tox21) one finds Potency, outcome and max response data, which are given here for 13 compounds.

Assay [1] in a line: qHTS RealTime-Glo MT Cell Viability Assay in HepG2 cells - 40 hour (AID 1224870). Note: nearly all actives have a fitted effect of over 50% in size. The method in brief:
(§1)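 HepG2 cells (600/well) mixed with RealTime-Glo MT reagent, settled 5 h at 37 C/5% CO2 before compound addition. Nonlytic NanoLuc luminescence from viable-cell prosubstrate reduction read repeatedly during 40 h treatment at 37 C.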
On the technique in general: Quantitative high-throughput screening tests each substance at several concentrations.

The nature of assay [2]: A CellTox Green Cytotoxicity Assay to monitor cytotoxicity in HEK293 cells - 40 hour (AID 1224871). Note: nearly all actives have a fitted effect of over 45% in size. The method in brief: (§2)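 Fluorescence intensity, read at 0, 8, 16, 24, 32 and 40 h of compound treatment, reflected dye binding to DNA of dead HEK293 cells; compounds (23 nL, DMSO) were added 5 h after plating cells with reagent.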
The nature of assay [3]: qHTS RealTime-Glo MT Cell Viability Assay in HepG2 cells - 8 hour (AID 1224873). Note: nearly all actives have a fitted effect of over 55% in size. An outline of the steps:
as §1

Assay [4] is described as follows: qHTS RealTime-Glo MT Cell Viability Assay in HEK293 cells - 40 hour (AID 1224874). Note: nearly all actives have a fitted effect of over 50% in size. Particulars: RealTime-Glo luminescence; max response: hits give low values. The method in brief: (§3)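 Viable HEK293 cells reduce a cell-permeant prosubstrate; the product diffuses out and is consumed by NanoLuc in the medium to give light. Compounds went in after a 5 h incubation and plates were read over the treatment course.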

Assay [5] can be described thus: A CellTox Green Cytotoxicity Assay to monitor cytotoxicity in HEK293 cells - 24 hour (AID 1224875). Note: series mostly up to about 77 µM; nearly all actives have a fitted effect of over 45% in size. An outline of the steps:
as §2

Assay [6] in a line: A CellTox Green Cytotoxicity Assay to monitor cytotoxicity in HepG2 cells - 16 hour (AID 1224876). Note: nearly all actives have a fitted effect of over 45% in size. The method in brief:
(§4)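 Using 1536-well format, dye-containing HepG2 suspension was seeded, allowed 5 h at 37 C/5% CO2, dosed by pintool with compounds, positive and negative controls, and imaged for fluorescence across 40 h.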

A short description of assay [7]: qHTS RealTime-Glo MT Cell Viability Assay in HepG2 cells - 32 hour (AID 1224877). Note: nearly all actives have a fitted effect of over 55% in size. An outline of the steps: (§5)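 Cells + NanoLuc/prosubstrate dispensed (600 cells/well) → 5 h at 37 C/5% CO2 → compounds in DMSO transferred → 40 h incubation at 37 C, luminescence read at 0, 8, 16, 24, 32, 40 h.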
Assay [8] is described as follows: A CellTox Green Cytotoxicity Assay to monitor cytotoxicity in HepG2 cells - 24 hour (AID 1224878). Note: nearly all actives have a fitted effect of over 45% in size. An outline of the steps: as §4
A short description of assay [9]: A CellTox Green Cytotoxicity Assay to monitor cytotoxicity in HepG2 cells - 40 hour (AID 1224879). Note: nearly all actives have a fitted effect of over 40% in size. The method in brief:
as §4

Assay [10] in a line: qHTS RealTime-Glo MT Cell Viability Assay in HEK293 cells - 0 hour (AID 1224880). The method in brief:
as §3

The nature of assay [11]: A CellTox Green Cytotoxicity Assay to monitor cytotoxicity in HEK293 cells - 32 hour (AID 1224881). Note: nearly all actives have a fitted effect of over 40% in size. The method in brief:
as §2

Assay [12] can be described thus: A CellTox Green Cytotoxicity Assay to monitor cytotoxicity in HepG2 cells - 0 hour (AID 1224882). Note: nearly all actives have a fitted effect of over 35% in size. The method in brief: as §4
A short description of assay [13]: A CellTox Green Cytotoxicity Assay to monitor cytotoxicity in HepG2 cells - 32 hour (AID 1224883). Note: nearly all actives have a fitted effect of over 50% in size. Note: potency is the fitted concentration of half-maximal effect. The method in brief: as §4
The nature of assay [14]: A CellTox Green Cytotoxicity Assay to monitor cytotoxicity in HEK293 cells - 8 hour (AID 1224884). Note: nearly all actives have a fitted effect of over 35% in size. The method in brief: as §2
The nature of assay [15]: qHTS RealTime-Glo MT Cell Viability Assay in HepG2 cells - 16 hour (AID 1224885). Note: nearly all actives have a fitted effect of over 50% in size. An outline of the steps:
as §5

The nature of assay [16]: qHTS RealTime-Glo MT Cell Viability Assay in HEK293 cells - 24 hour (AID 1224886). An outline of the steps: (§6)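 Tox21 10K qHTS, HEK293, 600 cells/well, RealTime-Glo reagent co-dispensed with cells; 5 h preincubation, compound by pintool, 37 C, luminescence at 0–40 h.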
A short description of assay [17]: qHTS RealTime-Glo MT Cell Viability Assay in HEK293 cells - 8 hour (AID 1224887). The method in brief: as §3
A short description of assay [18]: A CellTox Green Cytotoxicity Assay to monitor cytotoxicity in HEK293 cells - 16 hour (AID 1224888). Note: nearly all actives have a fitted effect of over 35% in size. The method in brief:
as §2

Assay [19] is described as follows: qHTS RealTime-Glo MT Cell Viability Assay in HepG2 cells - 0 hour (AID 1224889). Note: nearly all actives have a fitted effect of over 50% in size. An outline of the steps:
as §5

The nature of assay [20]: qHTS RealTime-Glo MT Cell Viability Assay in HEK293 cells - 16 hour (AID 1224872). The method in brief:
as §6

Structures are written as SMILES. Values without a mark were called inactive. Results filed as inconclusive are left out. The source made the active and inactive calls. Calls come from the whole dose curve; as a rule, active = well fitted curve in the direction sought with a large enough effect in the repeat runs; inconclusive = weak or mixed curves; inactive = no such curve, though single readings can be large; an effect the other way counts as inactive or inconclusive.
% is set by controls: 0 for no effect and ±100 for the full control effect.

Turning to `CCCCN(CCO)CCO`, the Potency result in assay [1], in assay [2], in assay [5], in assay [6], in assay [7] and in assay [8] was “inactive” in each case. For the same compound, the Potency result in [9], in assay [11], in [12], in [13], in assay [14] and in assay [16] was “inactive” throughout. The Potency entry in assay [17], in assay [18] and in assay [19] was “inactive” each time. In addition, the compound was called inactive in [3], in [10] and in [15]. Besides, the max response in assay [4] is 19%.
Regarding `CC(C=O)Cc1ccc(C(C)C)cc1` (stereo not given), the Potency result in assay [1], in assay [2], in assay [5], in assay [6], in [7] and in assay [8] was “inactive” throughout. For the same compound, the Potency entry in assay [9], in [11], in assay [12], in [13], in [14] and in assay [16] was “inactive” each time. Also, the Potency entry in assay [17], in [18] and in assay [19] was “inactive” in each case. The call in assay [3], in assay [10] and in [15] was inactive. Further, the max response in [4] was 18.5%.
On to `Oc1ccc2c(c1)OC[C@@H](N1CCC(O)(c3ccc(F)cc3)CC1)[C@H]2O`, for which the Potency entry in assay [1], in [2], in [20], in assay [5], in [6] and in [8] was “inactive” in each case. Moreover, the Potency result in assay [9], in assay [11], in assay [12], in [13], in assay [14] and in assay [16] was “inactive” throughout. Besides, the Potency entry in [17], in assay [18] and in assay [19] was “inactive” each time. Besides, the max response in [4] was -13.9%. Further, the call in assay [10] and in [15] was inactive.
Regarding `COC(=O)C1=C(C)NC(C)=C(C(=O)OCC(C)=O)C1c1ccccc1[N+](=O)[O-]` (stereo not given), the Potency entry in [1], in assay [2], in [20], in assay [5], in assay [6] and in assay [7] was “inactive” in each case. For the same compound, the Potency entry in [8], in assay [9], in [11], in assay [12], in assay [13] and in [14] was “inactive” throughout. In addition, the Potency entry in [16], in [17] and in assay [18] was “inactive” throughout.
For the compound `O=C1CC2(CCCC2)CC(=O)N1`, the Potency result in assay [1], in assay [2], in assay [5], in assay [6], in assay [7] and in [8] was “inactive” throughout. For the same compound, the Potency result in [9], in [11], in assay [12], in assay [13], in assay [14] and in assay [16] was “inactive” throughout. Moreover, the Potency result in [17], in assay [18] and in assay [19] was “inactive” each time. In addition, the call in assay [3] and in assay [15] was inactive. For the same compound, the max response in assay [4] is 3.72%.
On to `CC(C)=CC(=O)O`, for which the Potency entry in assay [1], in [2], in assay [20], in [5], in [6] and in [7] was “inactive” throughout. In addition, the Potency entry in assay [8], in [9], in assay [11], in assay [12], in assay [13] and in [14] was “inactive” each time. Further, the Potency result in [16], in [17], in assay [18] and in assay [19] was “inactive” in each case. Besides, the outcome in [10] and in assay [15] was inactive.
As to `O=C(O)CCNC(=O)c1ccc(N=Nc2ccc(O)c(C(=O)O)c2)cc1`, the Potency result in assay [1], in assay [2], in assay [5], in [6], in assay [7] and in assay [8] was “inactive” in each case. The Potency result in assay [9], in assay [11], in assay [12], in [13], in assay [14] and in assay [16] was “inactive” each time. Further, the Potency result in [17], in [18] and in [19] was “inactive” in each case. Moreover, the outcome in [3] and in assay [15] was inactive. Moreover, the max response in [4] is -0.519%.
`CCCCCCCCCCCCCCC`: the Potency result in assay [1], in assay [2], in assay [5], in assay [6], in [7] and in assay [8] was “inactive” throughout. Further, the Potency result in assay [9], in [11], in assay [12], in assay [13], in assay [14] and in [16] was “inactive” each time. Also, the Potency entry in assay [17] is “inactive”. The call in assay [3], in [10] and in assay [15] was inactive. In addition, in assay [4], the max response was 10.7%.
As to `Cc1ccccc1Br`, the Potency entry in assay [1], in assay [2], in assay [20], in assay [5], in assay [6] and in [7] was “inactive” in each case. Moreover, the Potency result in assay [8], in assay [9], in assay [11], in [12], in [13] and in [14] was “inactive” in each case. Moreover, the Potency result in [16], in assay [17], in assay [18] and in assay [19] was “inactive” throughout. The max response in [4] was 5.36%. Besides, in assay [15], the call was inactive.
As for `CCCCCCCCN(C)CCCCCCCC`, the Potency result in assay [1], in [2], in assay [5], in assay [6], in [7] and in assay [11] was “inactive” in each case. Further, the Potency result in assay [12], in assay [14], in assay [16], in [17] and in assay [18] was “inactive” each time. For the same compound, the compound was classed as inactive in [3] and in [10]. In assay [4], the max response is 4.39%. The Potency in assay [13] is 22.1 µM (active).
As for `CC(C)CCCCCCN`, the Potency entry in [1], in assay [2], in assay [5], in assay [6], in assay [7] and in assay [8] was “inactive” throughout. The Potency result in assay [9], in [11], in [12], in assay [13], in assay [14] and in assay [16] was “inactive” throughout. The Potency entry in assay [17], in [18] and in assay [19] was “inactive” throughout. Further, the compound was classed as inactive in assay [3] and in assay [10]. Besides, in assay [4], the max response was -7.14%.
With `Oc1cc(O)c2c(c1)O[C@H](c1ccc(O)c(O)c1)[C@H](O)C2`, the Potency result in assay [1], in [2], in [5], in [6], in [7] and in assay [8] was “inactive” in each case. The Potency result in assay [9], in [11], in assay [12], in assay [13], in [14] and in [16] was “inactive” in each case. In addition, the Potency result in [17], in [18] and in [19] was “inactive” each time. For the same compound, the outcome in assay [3], in assay [10] and in assay [15] was inactive. Further, the max response in assay [4] was 0.448%.
In the case of `CCCC(C)CO` (stereo not given), the Potency result in assay [1], in [2], in assay [20], in assay [6], in assay [7] and in assay [8] was “inactive” in each case. Besides, the Potency entry in assay [9], in [11], in [12], in [13], in assay [14] and in [16] was “inactive” throughout. The Potency result in [17], in [18] and in [19] was “inactive” each time. In assay [4], the max response was 8.5%. Besides, the compound was classed as inactive in [10] and in assay [15].
